Results published in PubChem BioAssay (EPA / NIEHS).
Where a structure was tested more than once in an assay, its records may differ in their call. Activity calls are given as the source filed them. How the source made its calls: active means hit-call score of the fitted dose curve at least 0.9, where 1 is the maximum; inactive means score below 0.9.

read-out: Forkhead box O1 (FOXO1), FOXO1 (gene 2308); assay: LTEA_HepaRG_FOXO1: Life Technologies and Expression Analysis (LTEA) Assay for Forkhead box O1 (FOXO1) using HepaRG (AID 2283456); settings: mRNA level, 48 h; actives raise or lower the signal
Protocol: LTEA_HepaRG is a cell based, multiplexed-readout assay that uses HepaRG, a human liver cell line, with measurements taken at 48 hours after chemical dosing on a 96-well plate.LTEA_HepaRG_FOXO1 is one of 102 assay component(s) measured in the LTEA HepaRG cell culture assay. It is a marker of Cell proliferation, survival, death.Data from the assay component LTEA_HepaRG_FOXO1 was analyzed into 1 endpoint. This assay endpoint, LTEA_HepaRG_FOXO1, was analyzed with bidirectional fitting relative to DMSO as the negative control and baseline of activity. Using a type of inducible reporter, measures of mRNA induction for gain or loss-of-signal activity can be used to understand regulation of transcription factor activity. To generalize the intended target to other relatable targets, this assay endpoint is annotated to the dna binding intended target family, where the subfamily is forkhead box protein.
A total of 1060 chemcials from the ToxCast library were tested in eight-point concentration-response experiments. Cell culture and cytotoxicity assays were conducted at Thermo Fisher Scientific's Custom Services facility (Madison, WI). A single lot of human HepaRG cells (Thermo Fisher Scientific, Frederick, MD) was used for the cell culture experiments. 96-well format collagen type I coated plates of human HepaRG cells were prepared using established methods. Briefly, cryopreserved HepaRG cells were thawed, plated at a density of approximately 100,000 cells/well in HepaRG Thaw, Plate, and General Purpose media (HPRG770, Thermo Fisher Scientific), and incubated for 48 hours. 0.5% DMSO was selected as vehicle control to balance the requisite need of DMSO in HepaRG cultures to maintain differentiation (for example, baseline metabolism, proportions of hepatocytes vs. cholangiocytes), while enabling further hepatic receptor pathway activation (for example, PXR and CAR) in response to chemical exposure. 48 hours after plating, the culture medium was replaced with HepaRG Serum-Free Incudtion Media. Cells were exposed to each test chemical in duplicate and maintained in CO2 incubators for another 48 hours. Chemical plates were thawed to room temperature and 200x concentrations of treatment groups were prepared. 8-point conentration-reponse curves were made with the highest exposure at 100 uM, followed by half-log dilutions, all in 0.5% DMSO. Each test plate contained variouse controls, induction positive controls (1mM phenobarbital), cytotoxicity positive controls ([…] aflatoxin B1), vehicle controls (0.5% DMSO), and total lysis controls (0.5% DMSO). Cell morphology images were taken using an Essen IncuCyte FLR automated microscope, with six 96-well plates imaged in about 24 minutes. Images were captured and exported and JPEG files. Spent culture media was transfered to black-well plates for the LDH assay, and remaining media was sorted at -80 C for later use. Cells were treated with RLT buffer and frozen until shipped for gene expression analysis. Total RNA was isolated from the cell suspension in 75 uL of Buffer RLT (Qiagen, Germantown, MD 20874) by Quintiles/Expression Analysis (Durham, NC) using a custom isolation procedure. Total RNA from each plate well was transferred to a preamplification plate. Fluidigm's 96.96 Dynamic ArrayTM (Fluidigm, Amsterdam, the Netherlands) technology was used for gene expression analyses by quantitative reverse transcription polymerase chain reaction (qRT-PCR, performed by Quintiles/Expression Analysis, Durham, NC)89. Standard TaqManTM Assays (Applied Biosystems/ThermoFisher Scientific, Foster City, CA) were used to assess the expression of 93 genes selected based on their selectivity and sensitivity to important hepatic receptors known to be modulated by environmental chemicals; importance in human hepatocyte functionality; and hepatotoxicity. […]

SMILES | outcome | AC50
C#CCN1C(=O)COc2cc(F)c(N3C(=O)C4=C(CCCC4)C3=O)cc21 | inactive | 
CC1(c2ccc(Oc3ccccc3)cc2)OC(=O)N(Nc2ccccc2)C1=O (stereo not given) |  | 50.2 µM (active)
CNC(=O)Oc1ccccc1OC(C)C | inactive | 
CCOC1Oc2ccc(OS(C)(=O)=O)cc2C1(C)C (stereo not given) |  | 50 µM (active)
CC(C)N(C(=O)COc1nnc(C(F)(F)F)s1)c1ccc(F)cc1 | inactive | 
O=C1c2ccccc2C(=O)N1SC(Cl)(Cl)Cl | inactive | 
CNC(=O)/C=C(\C)OP(=O)(OC)OC | inactive | 
CC(C)(C)C(O)C(Oc1ccc(Cl)cc1)n1cncn1 (stereo not given) | inactive | 
Cc1[nH]c(=O)n(C(C)(C)C)c(=O)c1Cl | inactive | 
CCCN(CCOc1c(Cl)cc(Cl)cc1Cl)C(=O)n1ccnc1 |  | 88.7 µM (active)
O=C(O)COc1ccc(Cl)cc1Cl | inactive | 
CN1CSC(=S)N(C)C1 | inactive | 
ClC1C(Cl)C(Cl)C(Cl)C(Cl)C1Cl (stereo not given) | inactive | 
O=C(O)C(F)(F)C(F)(F)C(F)(F)C(F)(F)C(F)(F)C(F)(F)C(F)(F)F | inactive | 50 µM (active)
CNC(=O)Oc1cccc(N=CN(C)C)c1 | inactive | 
CCCN(CCC)c1c([N+](=O)[O-])cc(C(F)(F)F)cc1[N+](=O)[O-] | inactive | 
O=C(Nc1ccccc1)Nc1cnns1 | inactive | 
CCN(CC)C(=O)SCc1ccc(Cl)cc1 | inactive | 
CNC(=O)CSP(=S)(OC)OC | inactive | 

SMILES | outcome | AC50
CCC(C)(C)C(=O)OC1=C(c2ccc(Cl)cc2Cl)C(=O)OC12CCCCC2 | inactive | 
COP(=S)(OC)Oc1ccc(SC)c(C)c1 | inactive | 
CCc1ccc(C(=O)NN(C(=O)c2cc(C)cc(C)c2)C(C)(C)C)cc1 | inactive | 
CCC(C)(NC(=O)c1cc(Cl)c(C)c(Cl)c1)C(=O)CCl (stereo not given) | inactive | 
O=[N+]([O-])c1c(Cl)c(Cl)c(Cl)c(Cl)c1Cl | inactive | 
COP(=O)(OC)OC=C(Cl)Cl | inactive | 
CC(C)OC(=O)Nc1cccc(Cl)c1 | inactive | 
Oc1cc(Cl)ccc1Oc1ccc(Cl)cc1Cl | inactive | 
COP(=S)(OC)Oc1ccc([N+](=O)[O-])cc1 | inactive | 
N#Cc1c(Cl)c(Cl)c(Cl)c(C#N)c1Cl |  | 21.2 µM (active)
CC[C@H](C)[C@H]1O[C@]2(C=C[C@@H]1C)C[C@@H]1C[C@@H](C/C=C(\C)[C@@H](O[C@H]3C[C@H](OC)[C@@H](O[C@H]4C[C@H](OC)[C@@H](O)[C@H](C)O4)[C@H](C)O3)[C@@H](C)/C=C/C=C3\CO[C@@H]4[C@H](O)C(C)=C[C@@H](C(=O)O1)[C@]34O)O2 (tested in a mixture with another compound) |  | 17.5 µM (active)
CCC(C)Nc1c([N+](=O)[O-])cc(C(C)(C)C)cc1[N+](=O)[O-] (stereo not given) | inactive | 
OCCOc1ccccc1 | inactive | 
O=S1OCC2C(CO1)C1(Cl)C(Cl)=C(Cl)C2(Cl)C1(Cl)Cl (stereo not given) | inactive | 
C[C@H]1[C@H](c2ccc(Cl)cc2)SC(=O)N1C(=O)NC1CCCCC1 |  | 83.2 µM (active)
O=C(NC(=O)c1c(F)cccc1F)Nc1ccc(OC(F)(F)C(F)OC(F)(F)F)c(Cl)c1 (stereo not given) | inactive | 
Oc1ccc(Cl)cc1Cc1ccccc1 | inactive | 
CC(C)(C)C(O)/C(=C\c1ccc(Cl)cc1Cl)n1cncn1 (stereo not given) |  | 89.4 µM (active)
O=S(=O)(O)C(F)(F)C(F)(F)C(F)(F)C(F)(F)C(F)(F)C(F)(F)C(F)(F)C(F)(F)F | inactive | 13.3 µM (active)
